Test results as given in PubChem BioAssay (EPA / NIEHS).
Values joined by “and” are separate entries in the source; they are usually repeats but may differ in a detail not shown here. Equal entries are not always repeated. More than one record can exist for a structure, and the calls need not agree. Active and inactive are the calls of the source. Rule for the calls: active = hit-call score of the fitted dose curve at least 0.9, where 1 is the maximum; inactive = score below 0.9.

What was measured:
[1] = read-out: C-C motif chemokine 2 (Homo sapiens) (UniProt P13500); assay: BSK_KF3CT_MCP1: BioMAP Diversity Plus: KF3CT Assay for Monocyte Chemoattractant Protein 1 (MCP1/CCL2) Biomarker Activity (AID 2283073); conditions: primary human keratinocytes with fibroblasts; actives raise or lower the signal
Summary of the method: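 Human keratinocyte plus foreskin fibroblast primary co-culture exposed to chemical for 24 h. MCP-1 levels measured by ELISA. Bidirectional curve fitting relative to DMSO negative control as baseline.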

[2] = read-out: Matrix Metallopeptidase 9 (MMP9), MMP9 (gene 4318); assay: BSK_KF3CT_MMP9: BioMAP Diversity Plus: KF3CT Assay for Matrix Metallopeptidase 9 (MMP9) Biomarker Activity (AID 2283074); conditions: primary human keratinocytes with fibroblasts; actives raise or lower the signal
Summary of the method: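 MMP-9 quantified by ELISA after 24 h chemical treatment of primary human skin keratinocyte/fibroblast co-cultures; gain or loss fitted against DMSO, with parallel SRB staining (0.1% SRB, 560 nm) for overt cytotoxicity.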

[3] = read-out: urokinase plasminogen activator (uPA), PLAU (gene 5328); assay: BSK_KF3CT_uPA: BioMAP Diversity Plus: KF3CT Assay for urokinase plasminogen activator (uPA) Biomarker Activity (AID 2283075); conditions: primary human keratinocytes with fibroblasts; actives raise or lower the signal
Summary of the method: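 ELISA read-out of uPA 24 h after dosing human skin keratinocytes co-cultured with foreskin fibroblasts. Signal change fitted both ways relative to DMSO; sulforhodamine B on parallel cultures marks overt cytotoxicity.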

CD40, CD40 (gene 958) [4] = assay: BSK_LPS_CD40: BioMAP Diversity Plus: LPS Assay for CD40 Biomarker Activity (AID 2283076); conditions: primary human HUVEC with PBMC; actives raise or lower the signal
Summary of the method: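 Primary human umbilical vein endothelial cells co-cultured with peripheral blood mononuclear cells, LPS-stimulated, were dosed with chemical and read 24 h later. CD40 levels were measured by ELISA and fitted bidirectionally against DMSO as negative control and baseline.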

[5] = read-out: E-selectin (Homo sapiens) (UniProt P16581); assay: BSK_LPS_Eselectin: BioMAP Diversity Plus: LPS Assay for Eselectin Biomarker Activity (AID 2283077); conditions: primary human HUVEC with PBMC; actives raise or lower the signal
Summary of the method: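 Human umbilical vein endothelial cells co-cultured with peripheral blood mononuclear cells under LPS stimulation; E-selectin measured by ELISA 24 h after chemical dosing. Activity fitted bidirectionally against DMSO as negative control and baseline.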

[6] = read-out: Interleukin-8 (IL8), CXCL8 (gene 3576); assay: BSK_LPS_IL8: BioMAP Diversity Plus: LPS Assay for Interleukin-8 (IL8) Biomarker Activity (AID 2283078); conditions: primary human HUVEC with PBMC; actives raise or lower the signal
Summary of the method: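 Human umbilical vein endothelial cells co-cultured with PBMC were stimulated with LPS; IL-8 levels were measured by ELISA 24 h after chemical dosing. Activity was fitted bidirectionally against DMSO as negative control and baseline.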

[7] = read-out: Interleukin-1 alpha (IL1a), IL1A (gene 3552); assay: BSK_LPS_IL1a: BioMAP Diversity Plus: LPS Assay for Interleukin-1 alpha (IL1a) Biomarker Activity (AID 2283080); conditions: primary human HUVEC with PBMC; actives raise or lower the signal
Summary of the method: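 Human umbilical vein endothelial cells co-cultured with peripheral blood mononuclear cells were LPS-stimulated and exposed to test chemicals for 24 h. IL-1 alpha was quantified by ELISA, with bidirectional curve fitting against DMSO as the negative control and baseline.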

[8] = read-out: Monocyte Chemoattractant Protein-1 (MCP1), CCL2 (gene 6347); assay: BSK_LPS_MCP1: BioMAP Diversity Plus: LPS Assay for Monocyte Chemoattractant Protein-1 (MCP1) Biomarker Activity (AID 2283081); conditions: primary human HUVEC with PBMC; actives raise or lower the signal
Summary of the method: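 HUVEC plus PBMC co-culture (human primary cells, LPS system) exposed to test chemical for 24 h; MCP-1 measured by ELISA. Bidirectional curve fitting against DMSO baseline; parallel SRB total-protein staining flags overt cytotoxicity.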

[9] = BSK_LPS_PGE2: BioMAP Diversity Plus: LPS Assay for Prostaglandin E2 (PGE2) Biomarker Activity (AID 2283082); conditions: primary human HUVEC with PBMC; actives raise or lower the signal;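 for AC50: secreted prostaglandin E2 measured by ELISA in LPS-stimulated co-culture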
Summary of the method: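 ELISA read-out of PGE2 from human umbilical vein endothelial cells co-cultured with peripheral blood mononuclear cells under LPS, 24 h post-dose. Gain or loss of signal scored relative to DMSO baseline.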

[10] = read-out: Macrophage colony-stimulating factor (MCSF), CSF1 (gene 1435); assay: BSK_LPS_MCSF: BioMAP Diversity Plus: LPS Assay for Macrophage colony-stimulating factor (MCSF) Biomarker Activity (AID 2283083); conditions: primary human HUVEC with PBMC; actives raise or lower the signal
Summary of the method: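 Human umbilical vein endothelial cells co-cultured with peripheral blood mononuclear cells were exposed to compound for 24 h. M-CSF levels were measured by ELISA, and bidirectional curve fitting used DMSO as the negative control and baseline.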

[11] = read-out: Tissue Factor, F3 (gene 2152); assay: BSK_LPS_TissueFactor: BioMAP Diversity Plus: LPS Assay for Tissue Factor Biomarker Activity (AID 2283084); conditions: primary human HUVEC with PBMC; actives raise or lower the signal
Summary of the method: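 Human umbilical vein endothelial cells co-cultured with peripheral blood mononuclear cells were dosed and stimulated with LPS. Cell-surface CD142 was quantified by ELISA at 24 h. Activity was fitted bidirectionally against DMSO baseline.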

[12] = read-out: Tumor necrosis factor (Homo sapiens) (UniProt P01375); assay: BSK_LPS_TNFa: BioMAP Diversity Plus: LPS Assay for Tumour Necrosis Factor alpha (TNFa) Biomarker Activity (AID 2283085); conditions: primary human HUVEC with PBMC; actives raise or lower the signal;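 for AC50: TNFa protein level quantified by ELISA in the co-culture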
Summary of the method: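 HUVEC/PBMC co-culture, LPS-stimulated; 24 h post-dose; TNFa by ELISA; gain or loss of signal fitted bidirectionally vs DMSO baseline.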

[13] = read-out: Vascular cell adhesion molecule 1 (VCAM1), VCAM1 (gene 7412); assay: BSK_LPS_VCAM1: BioMAP Diversity Plus: LPS Assay for Vascular cell adhesion molecule 1 (VCAM1) Biomarker Activity (AID 2283086); conditions: primary human HUVEC with PBMC; actives raise or lower the signal
Summary of the method: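 ELISA read-out of VCAM-1 at 24 h post-dosing in an LPS-driven HUVEC/PBMC primary human co-culture; gain or loss of signal fitted bidirectionally against DMSO baseline. Cytotoxicity tracked in parallel cultures by SRB total-protein staining.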

CD38, CD38 (gene 952) = assay: BSK_SAg_CD38: BioMAP Diversity Plus: SAg Assay for CD38 Biomarker Activity (AID 2283087); conditions: primary human HUVEC with PBMC; actives raise or lower the signal
Summary of the method: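 Measures CD38 on a human endothelial/PBMC co-culture driven by SEB and TSST-1, 24 h after compound exposure, using ELISA with fluorescence detection; DMSO defines baseline for bidirectional curve fitting.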

CD40, CD40 (gene 958) [14] = assay: BSK_SAg_CD40: BioMAP Diversity Plus: SAg Assay for CD40 Biomarker Activity (AID 2283088); conditions: primary human HUVEC with PBMC; actives raise or lower the signal
Summary of the method: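 Human umbilical vein endothelial cells co-cultured with PBMC; CD40 levels measured by ELISA with fluorescence read-out 24 h after chemical dosing. Gain or loss of signal fitted bidirectionally against DMSO baseline.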

CD69, CD69 (gene 969) = assay: BSK_SAg_CD69: BioMAP Diversity Plus: SAg Assay for CD69 Biomarker Activity (AID 2283089); conditions: primary human HUVEC with PBMC; actives raise or lower the signal;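 for AC50: cell surface CD69 protein quantified by ELISA with fluorescence detection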
Summary of the method: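 Primary human vascular co-culture (umbilical vein endothelium with peripheral blood mononuclear cells) exposed to test chemical for 24 h. CD69 levels quantified by fluorescence ELISA; DMSO served as negative control for bidirectional fitting.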

[15] = read-out: Monocyte Chemoattractant Protein-1 (MCP1), CCL2 (gene 6347); assay: BSK_SAg_MCP1: BioMAP Diversity Plus: SAg Assay for Monocyte Chemoattractant Protein-1 (MCP1) Biomarker Activity (AID 2283090); conditions: primary human HUVEC with PBMC; actives raise or lower the signal
Summary of the method: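 Values derive from bidirectional fitting of ELISA-measured MCP1 against DMSO controls. Readings were taken 24 h after dosing human vascular endothelial cells co-cultured with peripheral blood mononuclear cells under superantigen stimulation.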

[16] = read-out: E-selectin (Homo sapiens) (UniProt P16581); assay: BSK_SAg_Eselectin: BioMAP Diversity Plus: SAg Assay for Eselectin Biomarker Activity (AID 2283091); conditions: primary human HUVEC with PBMC; actives raise or lower the signal
Summary of the method: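 HUVEC co-cultured with PBMC, compound dosed then read at 24 h; E-selectin measured by ELISA. Activity fitted bidirectionally against DMSO as negative control and baseline.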

[17] = read-out: Monokine induced gamma interferon (MIG), CXCL9 (gene 4283); assay: BSK_SAg_MIG: BioMAP Diversity Plus: SAg Assay for Monokine induced gamma interferon (MIG) Biomarker Activity (AID 2283092); conditions: primary human HUVEC with PBMC; actives raise or lower the signal
Summary of the method: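 Endothelial cells and PBMC were co-cultured, exposed to test chemicals, and sampled 24 h later. MIG was measured by ELISA, and responses were fitted in both directions relative to DMSO.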

[18] = BSK_LPS_SRB: Viability Assessment in the BioMAP Diversity Plus: LPS Assay (AID 2283079); conditions: primary human HUVEC with PBMC;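 note: total protein by sulforhodamine B absorbance as a cytotoxicity measure; measured one day after compound addition; fitted in both directions against DMSO so loss or gain of signal counts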
Summary of the method: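 Human umbilical vein endothelial cells co-cultured with PBMC (LPS system) were dosed for 24 h. Total protein was stained with 0.1% sulforhodamine B after 10% TCA fixation, read at 560 nm, and fitted bidirectionally against DMSO baseline.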

Measured: AC50

Sequence of E-selectin (Homo sapiens) (P16581 whole entry, looked up): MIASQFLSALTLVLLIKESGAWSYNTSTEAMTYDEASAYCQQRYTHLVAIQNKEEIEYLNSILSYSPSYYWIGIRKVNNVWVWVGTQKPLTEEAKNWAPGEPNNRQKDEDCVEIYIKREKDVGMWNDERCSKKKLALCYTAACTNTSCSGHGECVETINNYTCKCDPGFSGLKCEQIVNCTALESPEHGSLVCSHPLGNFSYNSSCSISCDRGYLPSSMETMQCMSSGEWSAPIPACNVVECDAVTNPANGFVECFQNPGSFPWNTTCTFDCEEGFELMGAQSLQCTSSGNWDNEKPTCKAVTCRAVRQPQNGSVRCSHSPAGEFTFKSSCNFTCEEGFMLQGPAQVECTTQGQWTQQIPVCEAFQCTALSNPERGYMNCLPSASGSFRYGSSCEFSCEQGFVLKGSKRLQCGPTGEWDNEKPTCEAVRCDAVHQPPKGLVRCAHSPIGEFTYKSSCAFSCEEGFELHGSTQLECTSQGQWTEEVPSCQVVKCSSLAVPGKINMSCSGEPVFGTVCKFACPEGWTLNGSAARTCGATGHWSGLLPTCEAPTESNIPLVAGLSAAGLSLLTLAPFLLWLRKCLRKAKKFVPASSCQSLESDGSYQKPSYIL
Sequence of Tumor necrosis factor (Homo sapiens) (P01375 whole entry, looked up): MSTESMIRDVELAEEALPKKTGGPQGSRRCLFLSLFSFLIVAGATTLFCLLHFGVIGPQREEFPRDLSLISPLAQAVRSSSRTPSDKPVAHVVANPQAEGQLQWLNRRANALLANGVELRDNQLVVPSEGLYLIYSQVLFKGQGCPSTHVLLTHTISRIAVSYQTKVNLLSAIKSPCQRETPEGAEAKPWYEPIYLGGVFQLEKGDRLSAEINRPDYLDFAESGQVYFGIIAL

OCCC(F)(F)C(F)(F)C(F)(F)C(F)(F)C(F)(F)C(F)(F)F
inactive: [1] | [2] | [3] | CD40, CD40 (gene 958) [4] | [5] | [6] | [7] | [8] | [9] | [10] | [11] | [12] | [13] | CD38, CD38 (gene 952) | CD40, CD40 (gene 958) [14] | CD69, CD69 (gene 969) | [15] | [16] | [17]
active: CD40, CD40 (gene 958) [4] 40.8 µM | [10] 46.8 µM | [13] 48.9 µM | CD38, CD38 (gene 952) 50.4 µM | CD40, CD40 (gene 958) [14] 56.3 µM | CD69, CD69 (gene 969) 51.3 µM | [16] 54.9 µM | [17] 53.2 µM

C[C@@H]1C[C@H]2[C@@H]3CCC4=CC(=O)C=C[C@]4(C)[C@@]3(F)[C@@H](O)C[C@]2(C)[C@@]1(O)C(=O)COP(=O)(O)O
active: [9] 9.37 µM and 3.63 µM | [12] 4.47 µM and 3.6 µM and 5.06 µM | CD40, CD40 (gene 958) [14] 2.65 µM | [16] 2.96 µM and 1.73 µM and 1.25 µM
inactive: [1] | [2] | [3] | CD40, CD40 (gene 958) [4] | [5] | [6] | [18] | [7] | [8] | [9] | [10] | [11] | [13] | CD38, CD38 (gene 952) | CD40, CD40 (gene 958) [14] | CD69, CD69 (gene 969) | [15] | [17]
